Bioassay records deposited in PubChem BioAssay by National Center for Advancing Translational Sciences (NCATS).
KDM5B inh – KDM5B demethylase inhibition; Potency, µM (highest dose often 57.7 µM), usual class: inhibitors; AID 1347165; Q9UGL1; hit rate 2.6% among 220,000; KDM5B demethylase, FDH-coupled NADH fluorescence (FDH is formaldehyde dehydrogenase); active = well fitted inhibition curve with a large enough effect; also: nearly all actives have a fitted effect of over 70% in size
Target sequence (Q9UGL1 whole entry, looked up): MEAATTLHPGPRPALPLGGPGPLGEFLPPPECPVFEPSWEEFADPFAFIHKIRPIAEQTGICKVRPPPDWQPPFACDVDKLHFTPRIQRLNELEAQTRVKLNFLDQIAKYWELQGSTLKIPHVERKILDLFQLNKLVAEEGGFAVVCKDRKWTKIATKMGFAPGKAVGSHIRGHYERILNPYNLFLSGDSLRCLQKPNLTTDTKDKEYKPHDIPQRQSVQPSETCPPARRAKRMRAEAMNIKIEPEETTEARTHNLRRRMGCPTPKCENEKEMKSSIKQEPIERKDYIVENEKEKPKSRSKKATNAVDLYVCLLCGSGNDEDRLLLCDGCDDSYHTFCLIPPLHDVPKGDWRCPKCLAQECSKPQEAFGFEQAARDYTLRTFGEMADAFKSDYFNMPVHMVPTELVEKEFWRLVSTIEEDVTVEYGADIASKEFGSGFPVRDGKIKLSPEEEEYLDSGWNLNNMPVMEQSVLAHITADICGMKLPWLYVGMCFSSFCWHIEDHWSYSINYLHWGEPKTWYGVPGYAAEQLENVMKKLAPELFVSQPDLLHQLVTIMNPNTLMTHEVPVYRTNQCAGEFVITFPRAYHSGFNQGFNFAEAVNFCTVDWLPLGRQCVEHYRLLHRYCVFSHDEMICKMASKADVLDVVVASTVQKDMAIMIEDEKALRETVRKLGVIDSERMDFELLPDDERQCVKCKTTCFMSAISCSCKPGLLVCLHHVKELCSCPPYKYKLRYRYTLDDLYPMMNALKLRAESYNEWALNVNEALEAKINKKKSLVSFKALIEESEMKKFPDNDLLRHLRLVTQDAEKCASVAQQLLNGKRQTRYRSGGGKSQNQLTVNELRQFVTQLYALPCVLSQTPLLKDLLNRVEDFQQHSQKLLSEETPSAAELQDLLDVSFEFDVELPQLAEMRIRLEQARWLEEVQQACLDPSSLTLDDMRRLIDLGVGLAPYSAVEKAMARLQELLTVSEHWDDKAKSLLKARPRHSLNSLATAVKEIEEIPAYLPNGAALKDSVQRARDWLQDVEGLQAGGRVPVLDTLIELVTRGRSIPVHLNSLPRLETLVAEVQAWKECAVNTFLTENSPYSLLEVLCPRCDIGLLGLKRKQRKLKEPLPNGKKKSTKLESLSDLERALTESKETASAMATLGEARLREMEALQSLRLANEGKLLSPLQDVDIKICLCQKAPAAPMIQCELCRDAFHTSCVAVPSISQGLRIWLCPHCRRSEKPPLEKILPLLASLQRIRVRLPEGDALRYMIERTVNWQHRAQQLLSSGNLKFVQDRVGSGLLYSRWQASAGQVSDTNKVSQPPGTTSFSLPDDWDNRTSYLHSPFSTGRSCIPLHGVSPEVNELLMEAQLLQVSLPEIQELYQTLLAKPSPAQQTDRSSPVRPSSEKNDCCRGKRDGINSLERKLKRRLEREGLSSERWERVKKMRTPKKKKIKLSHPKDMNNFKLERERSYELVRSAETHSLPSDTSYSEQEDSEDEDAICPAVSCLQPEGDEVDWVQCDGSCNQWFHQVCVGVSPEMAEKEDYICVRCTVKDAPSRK
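Measured: NADH fluorescence change, 30 min, RT. System: KDM5BΔAP 200 nM final, H3K4me3 peptide, α-KG, Fe(II), ascorbate, NAD⁺ plus FDH, pH 7.5 HEPES. Compounds: titrated, 10 min pre-incubation with enzyme.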
Numbers stand for hits; . = inactive. The sample as a whole holds a higher share of hits than the screen did.

SMILES	KDM5B inh
Cc1ccc2nc(NC(=O)CCc3ncc(-c4ccccc4Cl)o3)sc2c1	.
COc1ccc(-c2nc(Cn3ncc4ccccc4c3=O)co2)cc1	.
COc1ccccc1CCNC(=O)Cc1c(C)c2ccc(OC)c(C)c2oc1=O	.
O=C(Nc1cccc(F)c1)N1Cc2[nH]cnc2C[C@H]1c1nc(-c2ccccc2)no1	28µM
COc1cccc(CN2CCNc3cnc(Nc4ccccc4)cc3C2)c1	35µM
CCN(CC)S(=O)(=O)c1ccc(OC(C)C)c(NC(=O)c2ccc(OC(F)F)cc2)c1	.
Cc1ccccc1N1CCN(CCS(=O)(=O)c2ccc(Br)cc2)CC1	.
Cc1cccc(C(=O)Nc2ccc(NC(=S)NC(=O)c3ccc(Cl)cc3)cc2)c1	.
O=C1CC(c2ccccc2)N(S(=O)(=O)c2ccc3c(c2)OCCO3)CCCCCN1 (configuration not stated)	.
CCC1CN(C(=O)c2ccc3nc(-c4ccccc4)cn3c2)CCN1C(C)C (configuration not stated)	28µM
O=S(=O)(C/C=C/c1ccccc1)Cc1coc(-c2ccc(F)cc2)n1	.
COc1cccc(CN2C[C@@H](CO)[C@H](NC(=O)c3ccccc3)C2)c1	.
CC(=O)N1CCN(Cc2nc(-c3cccs3)oc2C)CC1	.
Cc1ccc(-c2ccc3nnc(CNC(=O)CNC(=O)c4ccccc4)n3n2)cc1	32µM
Brc1csc(CNC2CCCc3c2cnn3Cc2ccccc2)c1 (configuration not stated)	.
CCOC(=O)c1c(-c2ccc(OC)c(OC)c2)csc1NC(C)=O	.
COc1ccc(-c2cc3c(=O)n(CCNC(=O)c4ccc(N(C)C)cc4)ccn3n2)cc1	25µM
CNC(=O)c1cc(-c2cccc(OC)c2OC)cc2c1OCCN2Cc1cccnc1	32µM
CCc1noc(-c2cn(C3CCN(C(=O)c4ccccc4)CC3)nn2)n1	.
COc1ccc(-c2cc(N3CCCN(C(=O)c4cccc5[nH]ccc45)CC3)n[nH]2)cc1	28µM
O=C(O)CCC1CCCN(S(=O)(=O)c2ccccc2)C1 (configuration not stated)	.
COc1ccc(OCCOC(=O)CCC(=O)c2ccc3c(c2)OCCO3)cc1	.
NC(=O)c1ccc(COC(=O)c2ccc(Cl)c(Cl)c2)cc1	.
O=C(CCCOC(=O)c1c(Cl)ccc(Cl)c1Cl)c1ccc(Br)cc1	.
CCc1ccccc1NC(=O)CN(C)C(=O)COc1ccc2oc3c(c2c1)CCCC3	.
SMILES	KDM5B inh
Cc1oc2ccn(Cc3cccc(F)c3)c(=O)c2c1C(=O)NCc1cccc(F)c1	.
COCC(=O)N1CCc2c(sc3ncnc(N4CCN(C)CC4)c23)C1	.
Cc1ccc(C)c([S+](=O)([O-])c2nnn3c2nc(NCc2ccncc2)c2ccccc23)c1	89µM
COc1ccc2c(CC(=O)OCC(=O)c3ccccc3)coc2c1	.
CCN(CC)c1ccc(NS(=O)(=O)c2ccc(C)c(C)c2)cc1	.
O=[S+]([O-])(c1ccc(Br)cc1)c1nnn2c1nc(NCc1ccncc1)c1ccccc12	.
CC(=O)N1CCCc2cc(S(=O)(=O)N3CCC(C(=O)N4CCC5(CC4)OCCO5)CC3)ccc21	.
COc1cc(OC)c(NC(=O)N2CCN(c3ccc(=O)n(-c4ccc(F)cc4)n3)CC2)cc1Cl	.
Cc1c(-c2cn(C)c(=O)n3cc(COc4ccccc4)nc23)cnn1C	.
COc1ccc(OC)c(S(=O)(=O)Nc2cccc(CCc3nc4ccccc4n3C)c2)c1	.
CCc1ccc(N2CC(c3noc(-c4cnccn4)n3)CC2=O)cc1 (configuration not stated)	.
CCN(CC)CCCn1c(-c2ccc(COc3cc(C)ccc3Cl)cc2)n[nH]c1=S	.
CC(C)(Oc1nn(CC2CCOCC2)c2ccccc12)C(=O)NC1CCOCC1	35.5µM
CCn1nc(C(=O)OCC(=O)N(C)c2ccccc2)c2ccccc2c1=O	.
CCN(CC)C(=O)N1C[C@@H](Oc2cccnc2)C[C@H]1C(=O)N1CCOCC1	.
COCCN1CCCCCC(O)c2cc(C(=O)NCCc3nc4ccccc4n3C)ccc21 (configuration not stated)	.
COc1ccc(C(=O)N2CCC3(CC2)NCCc2c3[nH]c3ccccc23)c(OC)n1	.
O=C(NCC1(COc2cccnc2)C[C@@H](O)[C@@H](O)C1)c1cnccn1 (some centres not stated)	.
O=C(Nc1ccccc1C(F)(F)F)Nc1c(NC2CCCC2)c2ccccc2oc1=O	.
COc1ccc(-n2c(C)c(C)c3c2ncn2nc(-c4cccs4)nc32)cc1	.
COc1ccc(OCC2(C)COc3ccc(C(=O)N4C[C@@H](C)O[C@@H](C)C4)cc3N2)cc1 (some centres not stated)	.
O=C(Nc1ccc2oc(-c3ccccc3)cc(=O)c2c1)c1ccc(F)cc1	.
CN(C)c1ccc2ncc(Nc3ccccc3)n2n1	.
C=CCO[C@@H]1CCN2C(=O)c3cc(-c4ccccc4)ccc3NC(=O)[C@H]12	.
CCc1noc(-c2cccn3c(CNC(=O)c4ccccc4Cl)nnc23)n1	28µM
SMILES	KDM5B inh
CCOc1ccc(-c2c(C)nn3c(-c4ccccc4)c(C(=O)NCCOC)cnc23)cc1OCC	.
Cc1ncoc1C(=O)NCC1Cn2cccc2C(=O)N1Cc1ccccc1 (configuration not stated)	.
COCCOCC1(CNC(=O)c2nc3ccccc3[nH]2)C[C@@H](O)[C@@H](O)C1 (some centres not stated)	32µM
CNC(=O)CCn1ncc2cc(OCc3ccccc3-c3c(Cl)cccc3OC)ccc21	.
Cc1[nH]c2ccccc2c1C(=O)C(C)OC(=O)c1ccccc1F (configuration not stated)	.
COc1ccc(/C=N/OCc2ccc(Cl)cc2Cl)c(OC)c1	.
Cn1cc(C(=O)C(=O)N2CCCCC2)c2ccccc21	.
COCCCNc1nc2ccccc2nc1C(C#N)C(=O)OC (configuration not stated)	.
COc1ccc(C(=O)N[C@H]2CO[C@H]3[C@@H]2OC[C@@H]3n2nnnc2Oc2cccc(N(C)C)c2)cc1	.
NC(=O)Cc1c[nH]c2ncc(-c3ccc(F)c(Cl)c3)cc12	40µM
Cc1ccc(-c2nc(C(=O)NCc3ccc4c(c3)OCO4)no2)cc1	.
C[C@@H](NC(=O)c1ccccc1)c1onc(-c2ccc(F)cc2)c1C(=O)O	.
CCC(CC)n1c(COc2ccccc2Cl)nnc1SCC1CC1(Cl)Cl (configuration not stated)	.
COc1cc(CN2C[C@@H](CO)[C@H](C(=O)NC3CC3)C2)ccc1F	.
CN1CCC(NC(=O)C2(C)CN(C)Cc3ccc(Nc4ccccc4)nc32)CC1 (configuration not stated)	.
COCCn1c(C)cnc1CCNS(=O)(=O)c1cccc(OC)c1	.
O=C(CCC1CCCC1)NCc1ccco1	.
CN1Cc2cccn2CC1CNC(=O)Cc1ccccc1 (configuration not stated)	18µM
N#C/C(=C\c1c[nH]c2ccccc12)C(=O)Nc1ccccc1O	.
COCCNc1ncc(-c2ccc(OC)c(OC)c2)c2c1OCC2	35µM
CC1(C)[C@H]2CC[C@@H](CNC(=O)c3cccc4[nH]ccc34)[C@@H]1C2	32µM
CSc1cccc(Nc2ncncc2-c2nc(-c3ccccc3)no2)c1	.
O=C(COC(=O)c1ccco1)Nc1ccc(Cl)c(C(F)(F)F)c1	.
CN(C)CCOCC1(C)COc2ccc(C(=O)NCc3cccc(F)c3)cc2N1 (configuration not stated)	39.8µM
O=C(NCC1CC1)c1ccccc1Nc1ccccc1	.
O=C(CCc1nc(-c2ccc(F)cc2)no1)Nc1cccc(S(=O)(=O)NC2=NCCC2)c1	.
COc1ccccc1OC(=O)COc1ccc(C)cc1Br	.
Cc1cc(C)c(NC(=O)c2csc3c2CCCC3)c(C)c1	.
